GPR151 ag: human GPR151 activation; PathHunter beta-arrestin GPR151 cells, luminescence; 650,000 tested, 1% active; activation, % at 11.2 µM; Q8TDV0; in the data active = activation above about 4.9%
FBW7 act: activators of human E3 ligase FBW7 | Q969H0 | normalized activity (activation), % at 26.1 µM | AID 1259310 | 650,000 tested, 0.13% active | AlphaScreen FBW7–phospho-cyclin E peptide binding, activator screen; in the data active = normalized activity above about 1.9%;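 also: purified mutant Fbw7 with reduced substrate affinity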
TEAD-YAP block: TEAD-YAP interaction inhibition; 640,000 tested, 1.4% active; inhibition, % at 9.12 µM; HEK-TIYL cells, TEAD-Gal4/YAP UAS-luciferase luminescence; in the data active = inhibition above about 32%
MITF primary: human MITF inhibition, primary screen; AlphaScreen MITF homodimerization, bead proximity signal; 650,000 tested, 0.91% active; inhibition, % at 2.6 µM; O75030; in the data active = inhibition above about 50%
Target sequence (O75030 whole entry, looked up): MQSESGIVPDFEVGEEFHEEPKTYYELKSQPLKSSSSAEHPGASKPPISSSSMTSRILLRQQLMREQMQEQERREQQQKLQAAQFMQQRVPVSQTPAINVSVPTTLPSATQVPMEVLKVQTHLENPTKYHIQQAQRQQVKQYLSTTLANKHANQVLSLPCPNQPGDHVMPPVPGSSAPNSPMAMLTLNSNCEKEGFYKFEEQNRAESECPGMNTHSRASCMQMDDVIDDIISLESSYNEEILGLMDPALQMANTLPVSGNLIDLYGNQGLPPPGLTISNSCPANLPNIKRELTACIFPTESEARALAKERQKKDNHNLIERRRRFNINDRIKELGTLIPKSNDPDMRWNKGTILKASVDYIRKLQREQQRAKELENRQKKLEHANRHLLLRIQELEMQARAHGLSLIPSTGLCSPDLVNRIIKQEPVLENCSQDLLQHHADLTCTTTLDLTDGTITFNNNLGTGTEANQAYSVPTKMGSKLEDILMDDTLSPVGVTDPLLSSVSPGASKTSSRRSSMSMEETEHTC
GPR151 conf act: confirmation of human GPR151 activators | shares compounds with GPR151 ag | GPR151 PathHunter beta-arrestin cells, luminescence, 90 min; % of EA-reagent control over plate median | activation, % at 11.2 µM | 6,700 tested, under 10 active;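 active = mean percent activation across replicates above the confirmation screen cutoff of 4.91%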
GPR119 ag: GPR119 activation, counter-screen for GPR151 activators. shares compounds with GPR151 ag. GPR119 PathHunter beta-arrestin cells, luminescence, 90 min; 0 = compound-well median, 100 = enzyme-acceptor control. activation, % at 11.2 µM. 6,700 tested, 0.3% active;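 active = mean percent activation in the counterscreen above 29.09%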;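 also: counterscreen on off-target GPR119 to flag nonselective hits from the GPR151 activator screen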
Hits are given with their value. The list is not random: actives were taken first. Their share in the collection is about 3.5%.

How did CCOc1c(Cl)cc(CNCC(C)C)cc1OC do in these assays?
GPR151 ag: 6.2; FBW7 act: inactive; TEAD-YAP block: inactive; MITF primary: inactive; GPR151 conf act: inactive; GPR119 ag: inactive

Results for O=C(O)C1CC(=O)N(CCN2CC(C(=O)O)CC2=O)C1 (stereo unspecified) ?
GPR151 ag: inactive; FBW7 act: inactive; TEAD-YAP block: inactive; MITF primary: inactive

Results for CC(=O)c1ccc(OCCN2CCCCC2)cc1 ?
GPR151 ag: inactive; FBW7 act: inactive; TEAD-YAP block: inactive; MITF primary: inactive

How did CC(Cc1nnc(-c2ccccc2)n1N)C(=O)O (stereo unspecified) do in these assays?
GPR151 ag: 9.8; FBW7 act: inactive; TEAD-YAP block: inactive; MITF primary: inactive; GPR151 conf act: inactive; GPR119 ag: inactive

What do the screens show for `O=C(CC1C(=O)NCCN1C1CCCC1)NCc1ccc(N2CCCC2=O)cc1` (stereo unspecified)?
GPR151 ag: inactive; FBW7 act: inactive; TEAD-YAP block: inactive; MITF primary: inactive

Results for CCN(CC)c1nc(Nc2ccccc2)nc(Nc2ccc(-n3ccnc3)cc2)n1 ?
GPR151 ag: 6.6; FBW7 act: inactive; TEAD-YAP block: inactive; MITF primary: inactive; GPR151 conf act: inactive; GPR119 ag: inactive

Results for CC1(C)Cc2ccccc2/C(=C/C(=O)Nc2ccc([N+](=O)[O-])cc2)N1 ?
GPR151 ag: 5.5; FBW7 act: inactive; TEAD-YAP block: inactive; MITF primary: inactive; GPR151 conf act: inactive; GPR119 ag: inactive

What do the screens show for `CN(Cc1ccccc1)C1(O)C(=O)Nc2ccc([N+](=O)[O-])cc21` (stereo unspecified)?
GPR151 ag: 12; FBW7 act: inactive; TEAD-YAP block: inactive; MITF primary: inactive; GPR151 conf act: inactive; GPR119 ag: inactive

Results for c1ccc2[nH]c(CNc3cc(-c4ccc(N5CCOCC5)nc4)ncn3)nc2c1 ?
GPR151 ag: inactive; FBW7 act: inactive; TEAD-YAP block: inactive; MITF primary: inactive

Results for CCN(C(=O)NCc1noc2ccccc12)c1ccccc1 ?
GPR151 ag: 5.6; FBW7 act: inactive; TEAD-YAP block: inactive; MITF primary: inactive; GPR151 conf act: inactive; GPR119 ag: inactive

What do the screens show for `c1ccc(CN2CCC(Nc3nc(N4CCC(N5CCOCC5)CC4)nc4c3ncn4-c3ccsc3)CC2)cc1`?
GPR151 ag: inactive; FBW7 act: inactive; TEAD-YAP block: inactive; MITF primary: inactive

Results for O=C(Oc1ccc(OC(=O)C2CCCCC2)cc1)C1CCCCC1 ?
GPR151 ag: inactive; FBW7 act: inactive; TEAD-YAP block: inactive; MITF primary: inactive

What do the screens show for `CC(=O)Nc1ccc(NC=C2C(=O)OC3(CCCCC3)OC2=O)cc1`?
GPR151 ag: inactive; FBW7 act: inactive; TEAD-YAP block: inactive; MITF primary: inactive

What do the screens show for `CCOc1ccc(C2=NN3C(C2)c2cccc(OC)c2OC3c2ccc(F)c(F)c2)cc1` (stereo unspecified)?
GPR151 ag: inactive; FBW7 act: inactive; TEAD-YAP block: inactive; MITF primary: inactive

Results for Cc1ccc2c(c1)-c1onc(C(=O)NC3CCN(Cc4ccccc4)CC3)c1CO2 ?
GPR151 ag: inactive; FBW7 act: inactive; TEAD-YAP block: inactive; MITF primary: inactive

What do the screens show for `COc1ccc2c(=O)c(-c3ccccc3)coc2c1`?
GPR151 ag: inactive; FBW7 act: inactive; TEAD-YAP block: inactive; MITF primary: inactive

Results for CCCOc1ccc(NC(=O)CC2C(=O)N(c3ccc(Cl)cc3)C(=S)N2Cc2cccnc2)cc1 (stereo unspecified) ?
GPR151 ag: inactive; FBW7 act: inactive; TEAD-YAP block: inactive; MITF primary: inactive

Results for CC1CN(CCOCCOc2c(Cl)cccc2Cl)CC(C)O1 (stereo unspecified) ?
GPR151 ag: 8.4; FBW7 act: inactive; TEAD-YAP block: inactive; MITF primary: inactive; GPR151 conf act: inactive; GPR119 ag: inactive

What do the screens show for `Cc1ccc(COc2c(Br)cc(/C=C(\C#N)c3nn(CCO)c(N)c3C#N)cc2Br)cc1`?
GPR151 ag: 6.9; FBW7 act: inactive; TEAD-YAP block: inactive; MITF primary: inactive; GPR151 conf act: inactive; GPR119 ag: inactive

Results for CC(NC(=O)CCn1c(=O)[nH]c2ccsc2c1=O)C12CC3CC(CC(C3)C1)C2 (stereo unspecified) ?
GPR151 ag: 12; FBW7 act: inactive; TEAD-YAP block: inactive; MITF primary: inactive; GPR151 conf act: inactive; GPR119 ag: inactive

Results for COc1cc2c(-c3ccccc3Br)nc3c(c(C)nn3-c3ccccc3)c2cc1OC ?
GPR151 ag: inactive; FBW7 act: inactive; TEAD-YAP block: inactive; MITF primary: inactive

How did COC(=O)CN1C(=O)Nc2ccc(Br)cc2C1c1ccccc1Cl (stereo unspecified) do in these assays?
GPR151 ag: 15; FBW7 act: inactive; TEAD-YAP block: inactive; MITF primary: inactive; GPR151 conf act: inactive; GPR119 ag: inactive

What do the screens show for `COc1ccc(NC(=O)CN2C(=O)COc3ccc(C)cc32)cc1OC`?
GPR151 ag: 6.0; FBW7 act: inactive; TEAD-YAP block: inactive; MITF primary: inactive; GPR151 conf act: inactive; GPR119 ag: inactive

Results for N#Cc1c(-c2ccncc2)cc(-c2ccc(Cl)cc2)nc1N ?
GPR151 ag: 5.4; FBW7 act: inactive; TEAD-YAP block: inactive; MITF primary: inactive; GPR151 conf act: inactive; GPR119 ag: inactive

How did O=C(CSc1ncnc2c1cnn2-c1ccc(F)cc1)Nc1nccs1 do in these assays?
GPR151 ag: inactive; FBW7 act: inactive; TEAD-YAP block: inactive; MITF primary: inactive

What do the screens show for `COc1cc(CNC(=O)Cn2nc(C(F)(F)F)c(Br)c2C)cc(OC)c1`?
GPR151 ag: inactive; FBW7 act: inactive; TEAD-YAP block: inactive; MITF primary: inactive

Results for COc1ccc(C(C)=O)cc1CSc1nc2ccccc2c(=O)n1CCc1ccc(OC)c(OC)c1 ?
GPR151 ag: 6.9; FBW7 act: inactive; TEAD-YAP block: inactive; MITF primary: inactive; GPR151 conf act: inactive; GPR119 ag: inactive

How did Cc1cc(C)nc(SCC(=O)/C=C2\N(C)c3ccccc3C2(C)C)n1 do in these assays?
GPR151 ag: inactive; FBW7 act: inactive; TEAD-YAP block: inactive; MITF primary: inactive

What do the screens show for `CCn1cc(/C=C/c2nc(O)c([N+](=O)[O-])c(=O)[nH]2)c2ccccc21`?
GPR151 ag: inactive; FBW7 act: inactive; TEAD-YAP block: inactive; MITF primary: inactive

How did CN(C)CCCN(Cc1ccc2c(c1)OCO2)C(=O)NC1CCCCC1 do in these assays?
GPR151 ag: 5.2; FBW7 act: inactive; TEAD-YAP block: inactive; MITF primary: inactive; GPR151 conf act: inactive; GPR119 ag: inactive

How did O=C(O)Cn1c2ccccc2c2ccccc21 do in these assays?
GPR151 ag: inactive; FBW7 act: inactive; TEAD-YAP block: inactive; MITF primary: inactive
